Test [1] is described as follows: qHTS of pediatric cancer cell lines to identify multiple opportunities for drug repurposing: Confirmatory screen for control Hh wild type fibroblast cells (AID 1347121). Note: nearly all actives have a fitted effect of over 70% in size. Note: potency is the fitted concentration of half-maximal effect. The gist of the method: (§1)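 Viability after 48 h compound treatment at 37C, 500-1,000 cells/well, read as ATP luminescence with CellTiter-Glo. Primary screens used 11-point (MIPE, 0.78 nM-46 µM) or 8-point (NPC, 0.59 nM-46 µM) final concentrations; follow-up screens used 11-point dilutions.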

The nature of test [2]: qHTS of pediatric cancer cell lines to identify multiple opportunities for drug repurposing: Confirmatory screen for U-2 OS cells (AID 1347122). Note: nearly all actives have a fitted effect of over 65% in size. Note: potency is the fitted concentration of half-maximal effect. The gist of the method:
as §1

Test [3] in a line: qHTS of pediatric cancer cell lines to identify multiple opportunities for drug repurposing: Confirmatory screen for Rh41 cells (AID 1347123).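 Note: 48 h compound exposure; nearly all actives have a fitted effect of over 60% in size.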 Note: potency is the fitted concentration of half-maximal effect. The gist of the method:
as §1

A short description of test [4]: qHTS of pediatric cancer cell lines to identify multiple opportunities for drug repurposing: Confirmatory screen for Saos-2 cells (AID 1347127). Note: nearly all actives have a fitted effect of over 60% in size. Note: potency is the fitted concentration of half-maximal effect. The gist of the method: as §1
The test system of test [5] is Zika virus NS2B-NS3 protease. As to the kind of experiment: Primary screen GU AMC qHTS for Zika virus inhibitors (AID 1347154).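 For activity change, negative = inhibition: 0% = no-inhibitor control and -100% = no-enzyme control.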 Note: nearly all actives have a fitted effect of over 70% in size. Note: potency is the fitted concentration of half-maximal effect. The gist of the method: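 Unlinked Zika NS2B hydrophilic domain–NS3 protease complex at 25 nM in 10 mM Tris-HCl pH 8.0, 0.01% Tween 20, with an AMC peptide substrate. Fluorescence change (340/450 nm) over 15 min at room temperature, normalized to controls, fitted to 4-parameter Hill.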

Test [6] concerns Zika virus NS2B-NS3 protease (linked construct). The test is described as follows: Primary screen NINDS Rhodamine qHTS for Zika virus inhibitors (AID 1347160). Note: % is set by controls: 0 for no effect and ±100 for the full control effect; nearly all actives have a fitted effect of over 55% in size. The gist of the method:
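Aprotinin served as in-plate control. Conditions: 25 nM linked NS2B-NS3, pH 8.0 Tris buffer, titrated compounds, 15 min preincubation and 15 min reaction with 1.5 microM Rhod110 substrate at room temperature.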

Test [7] can be described thus: qHTS of pediatric cancer cell lines to identify multiple opportunities for drug repurposing: Confirmatory screen for RD cells (AID 1347124).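 Note: cells exposed to compound for 48 h before viability readout; nearly all actives have a fitted effect of over 65% in size.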 Note: potency is the fitted concentration of half-maximal effect. The gist of the method:
as §1

Test [8] in a line: qHTS of pediatric cancer cell lines to identify multiple opportunities for drug repurposing: Confirmatory screen for Rh18 cells (AID 1347125). Note: nearly all actives have a fitted effect of over 55% in size. Note: potency is the fitted concentration of half-maximal effect. The gist of the method:
as §1

Test [9] in a line: qHTS of pediatric cancer cell lines to identify multiple opportunities for drug repurposing: Confirmatory screen for Rh30 cells (AID 1347126). Note: nearly all actives have a fitted effect of over 55% in size. Note: potency is the fitted concentration of half-maximal effect. The gist of the method: as §1
Test [10] can be described thus: qHTS of pediatric cancer cell lines to identify multiple opportunities for drug repurposing: Confirmatory screen for OHS-50 cells (AID 1347128).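 Note: compound exposure lasted 48 h at 37 degrees C; nearly all actives have a fitted effect of over 55% in size.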 Note: potency is the fitted concentration of half-maximal effect. The gist of the method:
as §1

Test [11] is described as follows: qHTS of pediatric cancer cell lines to identify multiple opportunities for drug repurposing: Confirmatory screen for SK-N-SH cells (AID 1347129).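 Note: cells exposed to compound for 48 h before viability read; nearly all actives have a fitted effect of over 60% in size.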 Note: potency is the fitted concentration of half-maximal effect. The gist of the method: as §1
For the next test, the target named is Furin (Homo sapiens) (UniProt P09958). The test is described as follows: Furin counterscreen qHTS for Zika virus inhibitors (AID 1347149).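 Note: purified recombinant full-length human furin enzyme at 5 nM; fluorescence gain from furin cutting a BOC-RVRR-AMC peptide substrate over 15 min; top concentration of the series differs between compounds; plate controls were no-inhibitor control for no effect and no-enzyme control for full effect; nearly all actives have a fitted effect of over 70% in size.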 The gist of the method:
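Counterscreen measures cleavage of 2 microM BOC-RVRR-AMC, below its ~15 microM Km, by 5 nM full-length human furin at pH 7.0 after a 15-min compound preincubation. Inhibition derives from the 15-min fluorescence increase at 37C.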

In test [12] the test system is Zika virus NS2B-NS3 protease (linked construct). The test is described as follows: Confirmatory screen NINDS AMC qHTS for Zika virus inhibitors (AID 1347152).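 Note: AMC fluorescence gain from cleaved Bz-Nle-KRR-AMC substrate over 15 min; top concentration of the series differs between compounds; 0% = no-inhibitor control and -100% = no-enzyme control; nearly all actives have a fitted effect of over 70% in size.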 The gist of the method: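 Concentration-response confirmation used the NINDS linked protease (NS2B hydrophilic domain joined to NS3 protease domain), 1 nM, with a 15-min compound preincubation. Substrate, Nle-KRR-AMC at 10 microM, was read by UV fluorescence before and after 15 min.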

Test [13] relates to Zika virus NS2B-NS3 protease (unlinked complex). As to the kind of experiment: Confirmatory screen GU AMC qHTS for Zika virus inhibitors (AID 1347153). The gist of the method: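 Noncovalent NS2B hydrophilic domain/NS3 protease complex (25 nM) in 10 mM Tris-HCl pH 8.0, 0.01% Tween 20 was preincubated 15 min at room temperature with compounds. Then 10 µM AMC substrate (Km 18.3 µM) was added; fluorescence was read over 15 min and fitted to a 4-parameter Hill equation.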

Test [14] can be described thus: Confirmatory screen NINDS Rhodamine qHTS for Zika virus inhibitors (AID 1347161).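 Note: purified Zika NS2B-NS3 protease with linked NS2B cofactor domain and Rhodamine110 peptide substrate; series mostly up to about 110 µM; plate controls were no-inhibitor control for no effect and no-enzyme control for full effect; nearly all actives have a fitted effect of over 60% in size.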 The gist of the method:
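Rhodamine110-peptide cleavage (1.5 µM substrate) by 25 nM linked NS2B-NS3 enzyme at pH 8.0 (Tris, Tween 20), after 15 min RT preincubation with compounds; 15-min fluorescence change normalized to controls and Hill-fitted.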

The test system of test [15] is Zika virus NS2B-NS3 protease (unlinked complex). The test is described as follows: Primary screen GU Rhodamine qHTS for Zika virus inhibitors: Unlinked NS2B-NS3 protease assay (AID 1347159). The gist of the method:
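Buffer 10 mM Tris-HCl pH 8.0, 0.01% Tween 20. Unlinked protease 25 nM; compound preincubation 15 min, RT, protected from light. Substrate Rhod110, 1.5 microM; ~15% conversion in 15 min.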

Results filed as inconclusive are left out. Values without a mark were called inactive. Active and inactive are the calls of the source. Calls come from the whole dose curve; as a rule, active = well fitted curve in the direction sought with a large enough effect; inconclusive = small, poorly fitted or top-dose-only effect, or another doubt; inactive = no such curve, though single readings can be large; an effect the other way counts as inactive or inconclusive.

Sequence of Furin (Homo sapiens) (P09958 whole entry, looked up): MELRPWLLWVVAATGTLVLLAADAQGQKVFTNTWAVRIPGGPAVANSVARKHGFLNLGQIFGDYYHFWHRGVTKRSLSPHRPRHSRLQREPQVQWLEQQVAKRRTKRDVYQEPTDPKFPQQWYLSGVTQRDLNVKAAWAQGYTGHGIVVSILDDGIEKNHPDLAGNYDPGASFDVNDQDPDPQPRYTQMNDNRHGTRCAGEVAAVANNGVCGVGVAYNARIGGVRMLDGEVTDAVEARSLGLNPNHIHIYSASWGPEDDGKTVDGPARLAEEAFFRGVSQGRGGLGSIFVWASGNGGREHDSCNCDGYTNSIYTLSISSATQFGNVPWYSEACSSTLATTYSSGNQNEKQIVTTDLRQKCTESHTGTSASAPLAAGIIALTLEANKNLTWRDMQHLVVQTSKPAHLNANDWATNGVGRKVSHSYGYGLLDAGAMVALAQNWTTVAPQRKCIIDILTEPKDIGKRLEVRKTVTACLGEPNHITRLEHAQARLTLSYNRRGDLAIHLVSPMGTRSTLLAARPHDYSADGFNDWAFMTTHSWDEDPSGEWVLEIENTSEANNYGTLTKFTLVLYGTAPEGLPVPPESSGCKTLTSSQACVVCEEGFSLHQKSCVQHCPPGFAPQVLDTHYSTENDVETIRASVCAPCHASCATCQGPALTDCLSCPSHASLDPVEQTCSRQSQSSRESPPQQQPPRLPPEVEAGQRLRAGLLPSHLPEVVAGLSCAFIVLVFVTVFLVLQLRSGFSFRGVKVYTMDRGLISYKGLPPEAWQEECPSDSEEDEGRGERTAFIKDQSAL

On to `O=c1[nH]nc(OCCCc2ccc(Cl)cc2)c(NCc2cccnc2)c1Br`, for which the Potency in test [1] was 10400 nM (active); in test [2] it was 7370 nM (active); in test [3], 10400 nM (active). Also, the Potency result in test [4], in [5] and in test [6] was “inactive” each time.
Regarding `COc1ccc(-c2ccc3ncc4c(c3c2)n(-c2ccc(N3CCNCC3)c(C(F)(F)F)c2)c(=O)n4C)cn1`, the Potency is 10400 nM (active) in [1]; 465 nM (active) in test [2]; 58.5 nM (active) in test [3]; 185 nM (active) in [7]; 414 nM (active) in [8]; 293 nM (active) in test [9]. For the same compound, the figures for the Potency in test [10], in test [11] and in [5] were 369 nM (active), 132 nM (active) and 21500 nM (active), respectively. For the same compound, the activity change, negative = inhibition is -10.9% [at 5.45 µM] with Furin (Homo sapiens), -9% [at 5.51 µM] in [12] and 14.2% [at 12.7 µM] in test [14]. Besides, the activity, negative = inhibition in test [13] was -4.48% [at 5.51 µM].
For the compound `C=CC(=O)Nc1cccc(Sc2nc(Nc3ccc(N4CCN(C)CC4)cc3)ncc2Cl)c1`, the Potency was 16500 nM (active) in [2]; 10400 nM (active) in [3]; 5850 nM (active) in test [7]; 9270 nM (active) in test [9]; 16500 nM (active) in test [4]; 14700 nM (active) in [10]. Also, the Potency in test [11] was 9350 nM (active). Besides, the Potency result in [5], in test [15] and in test [6] was “inactive” each time.
`FC(F)(F)c1ccc(C=Cc2nc(COc3ccc(CCCCn4ccnn4)cc3)co2)cc1`: the Potency was 369 nM (active) in [1], 261 nM (active) in test [2] and 1850 nM (active) in test [7]. Also, the Potency entry in test [10], in [11] and in test [5] was “inactive” each time.
For `CCCCn1c(=O)n(Cc2ccccc2F)c(=O)c2[nH]c(Cc3ccc(NC(C)=O)cc3)nc21`, the Potency result in test [1], in test [8], in [4], in [10], in test [11] and in test [5] was “inactive” each time. The Potency result in test [15] and in test [6] was “inactive” each time.
Turning to `N#CC(=C1Nc2ccccc2S1)c1ccnc(OCc2ccc(CN3CCOCC3)cc2)n1`, the Potency result in [1], in test [2], in test [3], in test [7], in test [8] and in test [9] was “inactive” in each case. In addition, the Potency result in test [11] is “inactive”.
As to `Cc1ccc(C(=O)N(CCCN)[C@@H](c2oc3cc(Cl)ccc3c(=O)c2Cc2ccccc2)C(C)C)cc1`, the Potency in test [2] was 36.9 nM (active); in [3], 9.3 nM (active); in test [7], 16.5 nM (active); in test [9] it was 23300 nM (active); in test [4], 9.3 nM (active); in test [10], 9.3 nM (active). The Potency result in test [5] was “inactive”.
On to `C=C1[C@H](n2cnc3c(=O)[nH]c(N)nc32)C[C@H](O)[C@H]1CO`, for which the Potency result in test [2], in test [3], in test [7], in [9], in [4] and in [10] was “inactive” throughout. Moreover, the Potency entry in test [11] was “inactive”.
Take `C[C@@H]1[C@H](O)[C@@H](C)C=CC=CC=CC=CC=CC=CC=C[C@H](O[C@@H]2O[C@H](C)[C@H](O)[C@H](N)[C@@H]2O)C[C@@H]2O[C@](O)(C[C@@H](O)C[C@@H](O)[C@H](O)CC[C@@H](O)C[C@@H](O)CC(=O)O[C@H]1C)C[C@H](O)[C@@H]2C(=O)O`: the Potency result in test [2], in test [3], in test [7], in test [9], in test [4] and in [10] was “inactive” each time. Besides, the Potency result in test [11] was “inactive”.
As for `CSc1cccc(Nc2ncc3cc(-c4c(Cl)cccc4Cl)c(=O)n(C)c3n2)c1`, the Potency in test [2] was 3290 nM (active); in [3], 465 nM (active); in [7], 369 nM (active); in test [8], 3290 nM (active); in [9], 6570 nM (active); in [4], 2330 nM (active). For the same compound, the Potency in test [10] is 4650 nM (active); in test [11], 2640 nM (active). Moreover, the Potency result in test [5] was “inactive”.
For `CC1=C(CC(=O)O)c2cc(F)ccc2C1=Cc1ccc(S(C)=O)cc1` (stereo unspecified), the Potency entry in test [1], in test [2], in test [3], in [7], in test [8] and in test [9] was “inactive” each time. Besides, the Potency result in test [4], in test [10], in test [11] and in test [5] was “inactive” in each case.
As to `C[C@@]1(C(=O)Nc2ccc(F)nc2)CCCN1c1nc(Nc2cc(C3CC3)[nH]n2)c2cccn2n1`, the Potency in [1] is 14700 nM (active); in test [2], 1650 nM (active); in test [3], 208 nM (active); in [4], 1850 nM (active); in [10], 5220 nM (active); in test [11], 1660 nM (active). Also, the Potency result in test [5] and in [15] was “inactive” each time.
As for `CCC[C@H](Nc1nc(-c2ccc(NC(=O)NCC)c(OC)c2)ncc1C)c1cccnc1`, the Potency result in test [1], in [8], in [11] and in test [5] was “inactive” throughout. The Potency in [2] was 233 nM (active); in [7] it was 147 nM (active); in test [4] it was 208 nM (active); in test [10] it was 329 nM (active).
With `CC[C@]1(O)C[C@H]2CN(CCC3=c4ccccc4=N[C]3[C@@](C(=O)OC)(c3cc4c(cc3OC)N(C)[C@H]3[C@@](O)(C(N)=O)[C@H](O)[C@]5(CC)C=CCN6CC[C@]43[C@@H]65)C2)C1`, the Potency result in [1], in test [9] and in test [5] was “inactive” throughout. The Potency is 928 nM (active) in [2], 369 nM (active) in test [7], 46.5 nM (active) in test [4] and 1180 nM (active) in [11].
With `COc1cc2c(cc1Cc1cccc(Cl)c1F)c(=O)c(C(=O)O)cn2[C@H](CO)C(C)C`, the Potency entry in [2] and in test [7] was “inactive” each time. Besides, the Potency in test [3] is 16500 nM (active).

Values taken from PubChem BioAssay (NCATS).
